# Assay results taken from PubChem BioAssay.
# Where “and” joins values, the source holds several entries; their conditions need not be identical. Identical values can stand only once. Calls of active or inactive are those of the source.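 Rule for the calls, unless noted: active = normalized viability below 100% at a tested concentration; inactive = the rest.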
# Key:
# [1] = Wnt pathway potentiators raising nuclear beta-catenin – imaging, WNT3A-conditioned medium, mouse C2C12, NPC library, primary screen (AID 1117326; in the data active = nuclear beta-catenin stimulation mostly above about 4.2%, no sharp cut-off; inactive = mostly below about 10%); settings: stronger effect = higher value
# [2] = stimulators of insulin release from INS-1E, primary screen, cell-based, 5 mM glucose, NPC library (AID 1117329;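 active = compound raises insulin release from rat beta cells at 5 mM glucose, no numeric limit stated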); settings: rat INS-1E insulin secretion, at 10 µM, stronger effect = higher value
# [3] = growth inhibition of GSK3B-pretreated HCT116 cells – cell-based, CellTiter-Glo, 0.2 to 20 µM (AID 1117336;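 active = compounds lowering colon cancer cell viability after pretreatment blocking the GSK3B kinase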); settings: HCT116 viability after GSK3B inhibitor, at 20 µM, stronger effect = higher value
# [4] = inhibition of endothelial tube formation, primary screen, imaging, VEGF stimulated, CD31 staining, tube area, NPC library (AID 1117340;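 active = compound that reduces growth-factor-driven endothelial tube area in a mixed cell culture, no cutoff stated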); settings: VEGF-stimulated ADSC/ECFC co-culture, at 10 µM, stronger effect = higher value
# [5] = GLP1 release stimulators, primary, NCI-H716, NPC library (AID 1117341;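 active = compound raises GLP1 secretion from the human gut endocrine cells, with no numeric limit stated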); settings: NCI-H716 cells, at 10 µM, stronger effect = higher value
# [6] = HCT116 colon cancer cell growth inhibition, primary screen, CellTiter-Glo luminescence, NPC library (AID 1117342;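 active = compounds that lower survival of HCT116 colon cancer cells in the luminescence readout, no numeric limit stated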); settings: at 20 µM (top of the series)
# [7] = reduced SW480 viability measured with CellTiter-Glo, NPC library, primary (AID 1117343;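 active = compounds that lower viability of the colon cancer cells in the luminescence readout, with no numeric limit stated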); settings: CellTiter-Glo luminescence; at 20 µM (top of the series) unless noted
# [8] = NPC library primary testing for decreased DLD-1 cell viability via CellTiter-Glo (AID 1117346;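 active = compounds that lower survival of DLD-1 colon cancer cells in the luminescence readout, no cutoff given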); settings: DLD-1 viability, CellTiter-Glo luminescence; at 20 µM (top of the series)
# [9] = EMT-state selective cytotoxicity in co-culture – imaging, PC-3E GFP, TEM4-18 mCherry, primary screen (AID 1345086;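 active = compounds killing one labelled cell type while sparing the other, by normalised counts and ratio limits, not self-fluorescent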;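 for all read-outs here: cells exposed to compound for 72 h before imaging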;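 for red/green cell ratio (normalised): normalised mesenchymal count divided by normalised epithelial count so high means epithelial killing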); settings: PC-3E GFP / TEM4-18 mCherry co-culture, imaging cell counts, at 1 µM; for red/green cell ratio (normalised): actives lie on both sides, counts scaled to control wells, 1 = unselective
# [10] = viability loss with induced miR-34 in A549 – imaging, A549 dox-inducible miR-34, nuclei and caspase counts, primary screen (AID 1347080;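 active = compounds whose cell count with miR-34 switched on is under 0.7 times the count with it off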); settings: A549 miR-34 inducible, Hoechst nuclei count, 48 h
# [11] = MELAS cybrid and Rieske KO viability enhancers – cell-based, MELAS cybrids, Rieske KO mouse fibroblasts, CellTiter-Glo, primary screen (AID 1508586;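 active = mean z-score across replicates of 1.96 or higher in either the MELAS or the Rieske mutant cell line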;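 note: z relative to plate mean and SD of compound and empty wells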); settings: low glucose
# [12] = drug combination growth inhibition, ovarian cancer – cell-based, oncology-focused library, rucaparib conditional, profiling panel (AID 1508598); settings: patient-derived ovarian cancer cells, CellTiter-Glo viability, 144 h, stronger effect = lower value
# [13] = P. berghei load reduction in hepatocytes – cell-based, HepG2, luciferase luminescence, HepG2 viability, primary screen (AID 624349; in the data active = parasite load remaining mostly below about 12%, no sharp cut-off; inactive = mostly above about 10%;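 note: 100% = mean of DMSO negative control wells on the same plate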); settings: P. berghei liver stage in HepG2, luciferase luminescence, concentration not given here; parasite load remaining: stronger effect = lower value; viability: measured here: HepG2 viability without parasites
# [14] = target: NAD(+) hydrolase SARM1 (Homo sapiens) (UniProt Q6SZW1); test: blocking NAD cleavage by SARM1 SAM-TIR – cell lysate, NAD-Glo luminescence (AID 1508614;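 active = compound whose remaining NAD level is above about 45 nM, limit read from the data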;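 note: higher remaining NAD means stronger inhibition of SARM1 NADase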); settings: SAM-TIR HEK293T lysate NADase, at 1 µM, stronger effect = higher value
# [15] = measured here: epithelial PC-3E GFP cell survival
# [16] = measured here: mesenchymal TEM4-18 mCherry cell survival
# [17] = stronger effect = lower value, cell number ratio, induced over uninduced
# [18] = measured here: relative caspase fold change +Dox/-Dox
# [19] = measured here: total cells with miR-34 induction, stronger effect = lower value
# [20] = measured here: total cells without miR-34 induction
# [21] = MELAS cybrid survival, CellTiter-Glo 48 h, stronger effect = higher value
# [22] = Rieske KO mouse fibroblast survival, CellTiter-Glo 72 h
# Chain of NAD(+) hydrolase SARM1 (Homo sapiens) (Q6SZW1 whole entry, looked up): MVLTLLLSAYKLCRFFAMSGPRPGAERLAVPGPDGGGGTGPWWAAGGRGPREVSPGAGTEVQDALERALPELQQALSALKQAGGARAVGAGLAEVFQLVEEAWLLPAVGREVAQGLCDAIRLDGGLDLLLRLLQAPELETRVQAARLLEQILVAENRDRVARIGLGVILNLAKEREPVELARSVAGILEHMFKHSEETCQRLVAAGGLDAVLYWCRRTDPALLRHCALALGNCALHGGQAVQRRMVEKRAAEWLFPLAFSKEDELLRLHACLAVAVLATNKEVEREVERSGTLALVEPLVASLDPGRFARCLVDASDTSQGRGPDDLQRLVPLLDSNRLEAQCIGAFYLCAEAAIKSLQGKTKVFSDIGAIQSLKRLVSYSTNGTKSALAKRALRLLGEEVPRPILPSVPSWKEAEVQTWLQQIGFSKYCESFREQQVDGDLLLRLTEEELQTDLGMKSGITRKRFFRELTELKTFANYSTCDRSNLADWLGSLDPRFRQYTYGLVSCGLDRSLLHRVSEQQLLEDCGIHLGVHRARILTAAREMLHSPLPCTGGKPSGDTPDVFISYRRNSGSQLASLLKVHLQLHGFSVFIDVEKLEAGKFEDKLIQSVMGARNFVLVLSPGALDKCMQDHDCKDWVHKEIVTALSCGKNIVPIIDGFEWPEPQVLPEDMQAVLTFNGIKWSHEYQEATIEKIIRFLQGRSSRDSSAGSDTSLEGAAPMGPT
structure (smiles),measurement,setting,value
COc1cc2ncnc(Nc3ccc(F)c(Cl)c3)c2cc1OCCCN1CCOCC1,nuclear beta-catenin stimulation,[1]; at 10 µM,78.2% (active)
same,nuclear beta-catenin stimulation,"[1]; stimulation, at 2 µM",2.5%
same,insulin secretion stimulation,[2],0.7% (inactive)
same,viability decrease,[3],44.5% (inactive)
same,tube area decrease,[4],65.5% (active)
same,GLP1 secretion stimulation,[5],-2.9% (inactive)
same,inhibition of viability,[6],98.7% (active)
same,viability decrease (inhibition),[7],101% (active)
same,viability decrease (inhibition),[8],98.1% (active)
same,red/green cell ratio (normalised),[9],1.15 (inactive)
same,normalised cell number,[9]; [15],0.79
same,normalised cell number,[9]; [16],0.91
same,fold change,[10]; [17],0.786 (inactive) and 0.938 (inactive) and 0.793 (inactive)
same,fold change,[10]; [18],1.64 and 1.38 and 1.39
same,cell count,[10]; [19],4800 and 6990 and 6580
same,cell count,[10]; [20],6110 and 7460 and 8300
same,z-score,[11]; [21],-0.609 (inactive) and 0.334 and 0.781 (inactive)
same,z-score,[11]; [22],-0.845 and 2.09 and 1.88
same,viability,"[12]; at 0.000305 µM, OCI-C5x cells, with rucaparib 10 µM, 100% = cells with rucaparib alone",94.6% (active)
same,viability,"[12]; at 0.000305 µM, OCI-C5x cells, without rucaparib",94.5% (active)
same,viability,"[12]; at 0.000305 µM, OCI-P5x cells, with rucaparib 20 µM, 100% = cells with rucaparib alone",100% (inactive)
same,viability,"[12]; at 0.000305 µM, OCI-P5x cells, without rucaparib",100% (inactive)
same,viability,"[12]; at 0.00122 µM, OCI-C5x cells, with rucaparib 10 µM, 100% = cells with rucaparib alone",98.1% (active)
same,viability,"[12]; at 0.00122 µM, OCI-C5x cells, without rucaparib",93.8% (active)
same,viability,"[12]; at 0.00122 µM, OCI-P5x cells, with rucaparib 20 µM, 100% = cells with rucaparib alone",106% (inactive)
same,viability,"[12]; at 0.00122 µM, OCI-P5x cells, without rucaparib",100% (inactive)
same,viability,"[12]; at 0.00488 µM, OCI-C5x cells, with rucaparib 10 µM, 100% = cells with rucaparib alone",95.1% (active)
same,viability,"[12]; at 0.00488 µM, OCI-C5x cells, without rucaparib",102% (inactive)
same,viability,"[12]; at 0.00488 µM, OCI-P5x cells, with rucaparib 20 µM, 100% = cells with rucaparib alone",95.6% (active)
same,viability,"[12]; at 0.00488 µM, OCI-P5x cells, without rucaparib",100% (inactive)
same,viability,"[12]; at 0.0195 µM, OCI-C5x cells, with rucaparib 10 µM, 100% = cells with rucaparib alone",109% (inactive)
same,viability,"[12]; at 0.0195 µM, OCI-C5x cells, without rucaparib",98% (active)
same,viability,"[12]; at 0.0195 µM, OCI-P5x cells, with rucaparib 20 µM, 100% = cells with rucaparib alone",98.7% (active)
same,viability,"[12]; at 0.0195 µM, OCI-P5x cells, without rucaparib",96.3% (active)
same,viability,"[12]; at 0.0781 µM, OCI-C5x cells, with rucaparib 10 µM, 100% = cells with rucaparib alone",101% (inactive)
same,viability,"[12]; at 0.0781 µM, OCI-C5x cells, without rucaparib",92% (active)
same,viability,"[12]; at 0.0781 µM, OCI-P5x cells, with rucaparib 20 µM, 100% = cells with rucaparib alone",98.6% (active)
same,viability,"[12]; at 0.0781 µM, OCI-P5x cells, without rucaparib",100% (active)
same,viability,"[12]; at 0.313 µM, OCI-C5x cells, with rucaparib 10 µM, 100% = cells with rucaparib alone",101% (inactive)
same,viability,"[12]; at 0.313 µM, OCI-C5x cells, without rucaparib",99.7% (active)
same,viability,"[12]; at 0.313 µM, OCI-P5x cells, with rucaparib 20 µM, 100% = cells with rucaparib alone",88.2% (active)
same,viability,"[12]; at 0.313 µM, OCI-P5x cells, without rucaparib",101% (inactive)
same,viability,"[12]; at 1.25 µM, OCI-C5x cells, with rucaparib 10 µM, 100% = cells with rucaparib alone",103% (inactive)
same,viability,"[12]; at 1.25 µM, OCI-C5x cells, without rucaparib",94.5% (active)
same,viability,"[12]; at 1.25 µM, OCI-P5x cells, with rucaparib 20 µM, 100% = cells with rucaparib alone",98.4% (active)
same,viability,"[12]; at 1.25 µM, OCI-P5x cells, without rucaparib",97.2% (active)
same,viability,"[12]; at 5 µM, OCI-C5x cells, with rucaparib 10 µM, 100% = cells with rucaparib alone",56.7% (active)
same,viability,"[12]; at 5 µM, OCI-C5x cells, without rucaparib",72% (active)
same,viability,"[12]; at 5 µM, OCI-P5x cells, with rucaparib 20 µM, 100% = cells with rucaparib alone",86.8% (active)
same,viability,"[12]; at 5 µM, OCI-P5x cells, without rucaparib",99.3% (active)
Clc1ccc(C(Cn2ccnc2)OCc2ccsc2Cl)c(Cl)c1 (stereo not given),parasite load remaining,[13],37.3% (inactive) and 6.58% (inactive)
same,viability,[13],97.8% and 62%
same,nuclear beta-catenin stimulation,[1]; at 10 µM,4.5% (inactive)
same,nuclear beta-catenin stimulation,"[1]; stimulation, at 2 µM",0.7%
same,insulin secretion stimulation,[2],0.9% (inactive)
same,viability decrease,[3],100% (active)
same,tube area decrease,[4],110% (active)
same,GLP1 secretion stimulation,[5],10.8% (inactive)
same,inhibition of viability,[6],100% (active)
same,viability decrease (inhibition),[7],123% (active)
same,viability decrease (inhibition),[8],103% (active)
same,red/green cell ratio (normalised),[9],1.15 (inactive)
same,normalised cell number,[9]; [15],0.85
same,normalised cell number,[9]; [16],0.97
same,fold change,[10]; [17],0.919 (inactive) and 0.86 (inactive) and 0.892 (inactive)
same,fold change,[10]; [18],0.876 and 3.84 and 1.06
same,cell count,[10]; [19],7290 and 10300 and 7120
same,cell count,[10]; [20],7930 and 12000 and 7980
same,z-score,[11]; [21],-0.0566 (inactive) and 0.885 (inactive) and 0.0763 (inactive)
same,z-score,[11]; [22],-0.152 and 0.306 and -0.538
same,remaining NAD,[14],10 nM (inactive)
COc1ccc(O)cc1,nuclear beta-catenin stimulation,[1]; at 10 µM,1.7% (inactive)
same,nuclear beta-catenin stimulation,"[1]; stimulation, at 2 µM",0.5%
same,insulin secretion stimulation,[2],-1.8% (inactive)
same,viability decrease,[3],12.9% (inactive)
same,tube area decrease,[4],18.7% (inactive)
same,GLP1 secretion stimulation,[5],-0.4% (inactive)
same,inhibition of viability,[6],-4.9% (inactive)
same,viability decrease (inhibition),[7],88.2% (active)
same,viability decrease (inhibition),[8],27.4% (inactive)
same,red/green cell ratio (normalised),[9],1.14 (inactive)
same,normalised cell number,[9]; [15],1.04
same,normalised cell number,[9]; [16],1.18
same,fold change,[10]; [17],0.919 (inactive) and 0.917 (inactive)
same,fold change,[10]; [18],0.877 and 0.265
same,cell count,[10]; [19],7700 and 8110
same,cell count,[10]; [20],8370 and 8840
same,z-score,[11]; [21],-0.189 (inactive)
same,z-score,[11]; [22],-0.254
same,remaining NAD,[14],10 nM (inactive)
